These sequences were tested against T1, GST-Nv-NF-kB (Ser allele) (Nematostella vectensis, UniProt A7UNT2 2-411) (assay: protein-binding microarray (PBM); PBM: ~300 nM protein, 6 mM HEPES pH 7.8, 80 mM KCl, 0.5 mM EDTA, 0.5 mM EGTA, 6% glycerol, 35 ng/ul poly-dIdC, 1% milk, 1 h, room temperature; Ap Aiptasia and Nv Nematostella (sea anemones) / Co Capsaspora / Aq Amphimedon (sponge) / Dm Drosophila / Hu human; RHD is the Rel homology domain; high values mean tight binding). Conditions: dsDNA, one strand shown.
T1 sequence: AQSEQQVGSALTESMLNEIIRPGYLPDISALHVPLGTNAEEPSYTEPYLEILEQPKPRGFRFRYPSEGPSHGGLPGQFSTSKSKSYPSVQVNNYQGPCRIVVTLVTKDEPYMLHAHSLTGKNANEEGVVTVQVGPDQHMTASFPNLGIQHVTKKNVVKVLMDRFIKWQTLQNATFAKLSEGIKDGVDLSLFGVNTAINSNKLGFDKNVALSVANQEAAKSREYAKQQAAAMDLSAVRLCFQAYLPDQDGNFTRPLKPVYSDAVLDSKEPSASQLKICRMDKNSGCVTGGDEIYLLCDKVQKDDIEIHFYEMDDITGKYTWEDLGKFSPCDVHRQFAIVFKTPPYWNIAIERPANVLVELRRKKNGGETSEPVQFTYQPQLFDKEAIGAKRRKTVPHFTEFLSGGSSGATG

Sequence	binding signal [z-score]
CCGATTAACATCACGGGGAGTCCTGATGTTAATCGGGTCTTGATTCGCTTGACGCTGCTG	4.29
CCGATTAACATCAAGGACTTCCCTGATGTTAATCGGGTCTTGATTCGCTTGACGCTGCTG	2.77
CCGATTAACATCAATATTTCCCATGATGTTAATCGGGTCTTGATTCGCTTGACGCTGCTG	3.55
CCGATTAACATCACACATTTCCCTGATGTTAATCGGGTCTTGATTCGCTTGACGCTGCTG	4.87
CCGATTAACATCAAATATTCCCATGATGTTAATCGGGTCTTGATTCGCTTGACGCTGCTG	4.14
CCGATTAACATCAGGGGGTACACTGATGTTAATCGGGTCTTGATTCGCTTGACGCTGCTG	3.94
CCGATTAACATCAGGGATTCACCTGATGTTAATCGGGTCTTGATTCGCTTGACGCTGCTG	4.26
CCGATTAACATCAGGGAATCCACTGATGTTAATCGGGTCTTGATTCGCTTGACGCTGCTG	3.63
CCGATTAACATCACCGCCCCACGTGATGTTAATCGGGTCTTGATTCGCTTGACGCTGCTG	1.37
CCGATTAACATCACGGAGTTCCCTGATGTTAATCGGGTCTTGATTCGCTTGACGCTGCTG	1.77
CCGATTAACATCAAGGTTTTCCCTGATGTTAATCGGGTCTTGATTCGCTTGACGCTGCTG	6.21
CCGATTAACATCAGAAAATGCCCTGATGTTAATCGGGTCTTGATTCGCTTGACGCTGCTG	1.55
CCGATTAACATCAAGGATTCCCGTGATGTTAATCGGGTCTTGATTCGCTTGACGCTGCTG	2.82
CCGATTAACATCAGGCTATCCCCTGATGTTAATCGGGTCTTGATTCGCTTGACGCTGCTG	3.73
